USP30 inh: blocks human USP30 ubiquitin-rhodamine cleavage | Q70CQ3 | purified USP30, Ub-rhodamine cleavage fluorescence | inhibition, % at 25 µM | actives 5.3% (n = 47,000) | AID 1645860
USP28 inh: inhibitors of human USP28 deubiquitinase | Q96RU2 | purified USP28, Ub-rhodamine cleavage fluorescence, 30 min | inhibition, % at 25 µM | actives 3% (n = 47,000) | AID 1645857
OTUD3 inh: human OTUD3 deubiquitinase inhibition. purified OTUD3, Ub-rhodamine fluorescence, 2 h. Q5T2D3. AID 1645858. actives 0.7% (n = 47,000). inhibition, % at 25 µM
USP17 block: human USP17-like deubiquitinase inhibition | AID 1645855 | A8MUK1 | actives 6.5% (n = 47,000) | purified USP17, Ub-rhodamine cleavage fluorescence, 3 h | inhibition, % at 50 µM
Target sequence (A8MUK1 whole entry, looked up): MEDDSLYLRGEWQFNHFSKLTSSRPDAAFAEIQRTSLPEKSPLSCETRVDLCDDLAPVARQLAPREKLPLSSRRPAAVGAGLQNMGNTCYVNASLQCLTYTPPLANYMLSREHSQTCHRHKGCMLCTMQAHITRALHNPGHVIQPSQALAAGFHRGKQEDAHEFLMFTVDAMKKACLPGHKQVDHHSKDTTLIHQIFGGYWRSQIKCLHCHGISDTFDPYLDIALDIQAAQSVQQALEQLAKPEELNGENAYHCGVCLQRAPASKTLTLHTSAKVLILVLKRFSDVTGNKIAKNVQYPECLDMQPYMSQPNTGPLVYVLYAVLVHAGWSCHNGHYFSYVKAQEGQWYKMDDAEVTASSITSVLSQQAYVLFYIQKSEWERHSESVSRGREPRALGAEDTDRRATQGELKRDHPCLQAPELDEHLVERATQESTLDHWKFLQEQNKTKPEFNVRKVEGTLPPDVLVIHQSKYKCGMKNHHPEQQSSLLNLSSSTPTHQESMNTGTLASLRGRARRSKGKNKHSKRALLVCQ
Large screens that a line does not name were inactive. An excerpt weighted towards active compounds, which were near 11% of everything screened. No stated cut-off is given here; in the data, active means inhibition above about 30%; inactive means the rest.

Cc1ccc(S(=O)(=O)N(CC(=O)N2CCc3ccccc32)c2ccccc2)cc1	none
c1ccc(CNc2nn3c(-c4ccncc4)cnc3s2)cc1	USP17 block 51
Cc1cn2c(S(=O)(=O)N3CCCCC3)c(C(C)C)nc2s1	none
O=C1Nc2ccccc2C2(CCN(S(=O)(=O)c3ccc(F)cc3)CC2)O1	none
Cc1ccc(-c2nc(-c3ccc(=O)[nH]c3)no2)cc1F	none
CNC(=O)c1c(Br)cnn1-c1ccc(C)cc1	USP17 block 39 (no result: USP30 inh, USP28 inh)
Cn1cc(CCNC(=O)Nc2ccc(F)cc2)c2cccnc21	none
Cn1c(CNS(=O)(=O)c2ccc(Br)cc2)nnc1SCc1ccc(Cl)c(Cl)c1	USP30 inh 35.4, USP28 inh 40.8
O=C(/C=C/c1ccc(F)cc1)N1CCc2ccccc2C1	USP17 block 62
O=C(Nc1ccccc1)N1CCCN(c2c(Cl)cncc2Cl)CC1	USP30 inh 32.0
COc1cccc(CNCc2c(C(=O)O)c(C)n(-c3ccccc3)c2C)c1	none
CNC(=O)c1c2n(c3ncccc13)CCN(S(=O)(=O)N(C)C)C2	none
COc1ccc(C(=O)C(C)OC(=O)c2cccc(S(=O)(=O)Nc3cc([N+](=O)[O-])ccc3OC)c2)c(OC)c1 (configuration not stated)	USP30 inh 31
Cc1ccc(C(=O)Nc2ncc(Cl)cn2)cc1	none
COCCN1C[C@@]23CN(C(=O)c4cccnc4)C[C@@H](C[C@@H]2S1(=O)=O)O3	none
Cc1ccc(NC(=O)c2c3c(N4CCOCC4)ncnc3n3ccccc23)cn1	none
O=C(c1c(F)cccc1F)N1CCN(C(=O)c2cnn3ccccc23)CC1	USP30 inh 31
OCCSc1nnc(N2CCCC2)n1-c1cccc(Cl)c1	none
O=C(Cn1c(=O)n(Cc2ccccc2)c(=O)c2ncccc21)NCc1ccccc1Cl	USP17 block 86
Clc1ccccc1CSc1nnc(C2CCCCC2)n1Cc1ccccc1	USP30 inh 57, USP17 block 37
CC1CCCN(S(=O)(=O)c2cc3cc(F)ccc3oc2=O)C1 (configuration not stated)	USP17 block 58
Cc1cnnn1-c1ccc(C(=O)Nc2ccccc2F)cc1	USP30 inh 34
Fc1ccc(-c2nc(-c3cnccn3)no2)c(Cl)c1	USP30 inh 36
CC(=O)N1CCc2cc(S(=O)(=O)N3CCC(CC(=O)NC4CCCC4)CC3)ccc21	none
CCOC(=O)c1c(OCCOC(=O)c2ccc(Cl)cc2)noc1N	none
O=C(O)c1cn2c3c(cccc3c1=O)CCC2	none
Nc1nc(/C=C/c2ccc(Cl)cc2)nc(-c2ccccc2O)n1	USP17 block 36
COc1ccccc1CN(C(=O)c1ccco1)C(C(=O)NC1CCCC1)c1ccc(C(C)C)cc1 (configuration not stated)	USP30 inh 35
CCN(c1ccc(OC)cc1)S(=O)(=O)N1CCCC(C(=O)N2CCN(c3ncccn3)CC2)C1 (configuration not stated)	none
CCOc1ccccc1C(=O)Nc1ccc2c(c1)Sc1ncccc1C(=O)N2C	USP28 inh 40, USP17 block 53
O=C(NCCCc1ccccc1)c1cccn1-c1nnc(N2CCCC2)s1	none
CCC(=O)Nc1nc2cc(NC(=O)Nc3ccc(C)cc3)ccc2s1	USP30 inh 42
O=C(NCc1ccc(F)cc1F)c1c(O)c2cnn(-c3ccc(F)cc3)c2[nH]c1=O	none
Cc1cccc(C(=O)NC(Cc2ccccc2)c2nc3ccccc3[nH]2)c1 (configuration not stated)	none
O=C(Cn1c(CNC(=O)c2ccccc2)nc2ccccc21)Nc1ccc(F)cc1	USP30 inh 78.5, USP28 inh 37.0, USP17 block 88.1
COc1ccccc1C1CN2C(=O)CN(CCCCCO)C(=O)[C@]2(C)c2[nH]c3ccccc3c21 (some centres not stated)	none
Cc1nnc(NCc2cccnc2)c2c1nnn2Cc1ccc(F)cc1	USP28 inh 34
COc1ccccc1/C=C/C(=O)Nc1nc2n(n1)C(c1ccc(Cl)cc1)CC(=O)N2 (configuration not stated)	USP30 inh 39, OTUD3 inh 37, USP17 block 44
COCCN(Cc1cc2cc(C)ccc2[nH]c1=O)S(=O)(=O)c1ccc(Cl)cc1	USP17 block 33
CCC(=O)Nc1nc2cc(NC(=O)c3ccccc3C)ccc2s1	none
CN(Cc1ccccc1)S(=O)(=O)c1ccc2[nH]c(=O)[nH]c2c1	USP17 block 37
COc1ncccc1CN1CCC2(CC1)CCN(c1ncccn1)C2	none
COc1ccc(OC)c(SCC(=O)N2CCc3c([nH]c4ccccc34)C2C(F)(F)F)c1 (configuration not stated)	none
O=C(Nc1ccccc1)C1CCN(S(=O)(=O)c2cccc3cnccc23)CC1	none
Cc1ccc(-c2nc(Cn3cccc3C(=O)N3CCCC3)no2)cc1	none
Cc1cn[nH]c1C1CCCCN1C(=O)Cn1nnc2ccccc21 (configuration not stated)	none
COc1ccc(/C=C/C(=O)Nc2ccccc2C#N)cc1	USP17 block 68.2 (no result: USP30 inh, USP28 inh)
O=C(COc1ccc(Cl)cc1)NCc1nnc(SCC(=O)NCc2ccc(F)cc2)o1	none
COc1ccc(-c2cc(C(=O)N3CCN(c4ccc(N5CCOCC5)nn4)CC3)[nH]n2)cc1	USP28 inh 32.1, USP17 block 37.5
CCOC(=O)c1ccc(NC(=O)CSc2nnc(CNC(=O)c3ccccc3F)o2)cc1	none
Cc1nn(-c2ccc(Cl)cc2)c2[nH]c(=O)c(CNc3ccc(C(C)(C)C)cc3)cc12	USP17 block 39
CCn1c(-c2nnc(SCC(=O)NCCc3nc4ccccc4[nH]3)o2)cc2ccccc21	USP17 block 92 (no result: USP30 inh, USP28 inh)
Cc1c(C2CCCN(C(=O)c3ccn(C)n3)C2)n2c(nc1=O)CCC2 (configuration not stated)	USP30 inh 37.0
COc1ccc(C(=O)CSc2nnc(-c3cc4cccc(OC)c4o3)n2C)cc1OC	USP30 inh 53
Nc1nccc(/C=C/c2c(Cl)cccc2Cl)n1	USP17 block 31
O=C(Nc1ccc2c(c1)OCO2)c1[nH]nc2c1CCc1ccccc1-2	USP28 inh 43, USP17 block 66
Cc1nc(-c2noc3ccc(C(=O)N4CCC(N(C)C)CC4)cc23)cs1	none
COc1ccccc1CNC(=O)C1CCCN(c2nc3ccsc3c(=O)s2)C1 (configuration not stated)	USP17 block 56.8
N#Cc1ccc(NC(=O)COc2ccc(-n3cnnn3)cc2)cc1	USP30 inh 37, USP17 block 49
Cc1c2oc3c(C)ccc(C(=O)NC4C(=O)N[C@@H](C(C)C)C(=O)N5CCCC5C(=O)N(C)CC(=O)N(C)C(C(C)C)C(=O)OC4C)c3nc-2c(C(=O)NC2C(=O)N[C@H](C(C)C)C(=O)N3CCCC3C(=O)N(C)CC(=O)N(C)C(C(C)C)C(=O)OC2C)c(N)c1=O (some centres not stated)	USP17 block 62
COc1ccc(C2c3c(C)nn(-c4ccccc4)c3N=C3C(=O)Nc4ccccc4N32)cc1 (configuration not stated)	none
Cc1oc2ncnc(Oc3ccc(F)cc3)c2c1C	USP30 inh 41
COc1ccc(NC(=O)N2CCN(C3=CC4=NC(C)CN4C=N3)CC2)c(C)c1 (configuration not stated)	none
COc1ccc(CCC(=O)Nc2cccn3ncnc23)cc1	none
O=C(Cn1c(COc2ccccc2)nc2ccccc21)Nc1cc(Cl)cc(Cl)c1	USP30 inh 30.6
